Bioassay records from PubChem BioAssay.
PLK1 PBD inh: blocks phosphopeptide binding to human PLK1 polo-box domain. Potency, µM, for the others: max response, negative = inhibition, hits mostly inhibitors. 360,000 tested, 2.8% active. P53350. Plk1 PBD binding of FITC phosphopeptide, fluorescence polarization. AID 720504; also: series mostly up to about 57 µM; % is scaled to controls: 0 for no effect and ±100 for the full control effect; nearly all actives have a fitted effect of over 65% in size
JMJD2A Tudor inh: blocks the human JMJD2A Tudor domain; 390,000 tested, 4.4% active; AID 504339; O75164; Potency, µM (titrated, usually from 114 µM), inactives show top-dose activity change, negative = inhibition, usual class: inhibitors; AlphaScreen JMJD2A-Tudor / H3K4me3 peptide binding; also: % is scaled to controls: 0 for no effect and ±100 for the full control effect; nearly all actives have a fitted effect of over 50% in size
G9a inh: G9a (human) methyltransferase inhibition. Q96KQ7. G9a H3K9 monomethylation, AlphaScreen, 2 h. Potency, µM (highest dose often 102 µM), for the others: at the top dose activity, negative = inhibition, actives largely listed as inhibitors. 350,000 tested, 8.8% active. AID 504332; also: % is scaled to controls: 0 for no effect and ±100 for the full control effect; nearly all actives have a fitted effect of over 75% in size
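AlphaScreen read-out: biotin-H3K9 peptide (500 nM) methylation by 20 nM enzyme with 20 uM SAM, 2 h at room temperature after 15 min compound preincubation; anti-monomethyl H3K9 antibody plus donor/acceptor beads, 10 min dark.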
Sfp inh: Sfp phosphopantetheinyl transferase inhibition. AID 1490. 310,000 tested, 3.5% active. Q9F4F7. Biochemical Sfp PPTase activity, qHTS. Potency, µM, for the others: largest response in the series, negative = inhibition, hits mostly inhibitors;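 also: the enzyme is Sfp with the accession as filed and its product quenches rhodamine fluorescence; 0% = enzyme reaction without inhibitor and -100% = no enzyme wells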
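Sfp 15 nM + cpd, 15 min RT; start w/ rhodamine-CoA 5 uM, BHQ-2-YbbR 12.5 uM (final); 50 mM Hepes pH 7.6, 10 mM MgCl2, 0.01% NP-40, 0.01% BSA; read 525/598 nm at 0 and 30 min.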
HP1b binding inh: HP1-beta chromodomain-methylated histone interaction inhibition; P83916; AlphaScreen HP1-beta / biotin-H3K9me3 peptide binding; Potency, µM (top dose mostly 114 µM), without a hit: at the highest dose activity change, negative = inhibition, usual class: inhibitors; 390,000 tested, 0.56% active; AID 540317; also: nearly all actives have a fitted effect of over 70% in size
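AlphaScreen: HP1-beta (50 nM) preformed 30 min with biotin-H3(1-18)K9me3 peptide (50 nM) in PBS pH 7.4, 0.01% Tween-20. Compound added for 30 min at RT, then streptavidin donor/nickel chelate acceptor beads (10 ug/mL) for 30 min.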
BAZ2B block: BAZ2B (human) inhibition; Q9UIF8; AlphaScreen BAZ2B-H3K14Ac peptide displacement; Potency, µM (titrated, usually from 114 µM), without a hit: at the top dose activity change, negative = inhibition, most hits filed as inhibitors; 360,000 tested, 4.4% active; AID 504333; also: % is scaled to controls: 0 for no effect and ±100 for the full control effect; nearly all actives have a fitted effect of over 60% in size
Target sequence (Q9UIF8 whole entry, looked up): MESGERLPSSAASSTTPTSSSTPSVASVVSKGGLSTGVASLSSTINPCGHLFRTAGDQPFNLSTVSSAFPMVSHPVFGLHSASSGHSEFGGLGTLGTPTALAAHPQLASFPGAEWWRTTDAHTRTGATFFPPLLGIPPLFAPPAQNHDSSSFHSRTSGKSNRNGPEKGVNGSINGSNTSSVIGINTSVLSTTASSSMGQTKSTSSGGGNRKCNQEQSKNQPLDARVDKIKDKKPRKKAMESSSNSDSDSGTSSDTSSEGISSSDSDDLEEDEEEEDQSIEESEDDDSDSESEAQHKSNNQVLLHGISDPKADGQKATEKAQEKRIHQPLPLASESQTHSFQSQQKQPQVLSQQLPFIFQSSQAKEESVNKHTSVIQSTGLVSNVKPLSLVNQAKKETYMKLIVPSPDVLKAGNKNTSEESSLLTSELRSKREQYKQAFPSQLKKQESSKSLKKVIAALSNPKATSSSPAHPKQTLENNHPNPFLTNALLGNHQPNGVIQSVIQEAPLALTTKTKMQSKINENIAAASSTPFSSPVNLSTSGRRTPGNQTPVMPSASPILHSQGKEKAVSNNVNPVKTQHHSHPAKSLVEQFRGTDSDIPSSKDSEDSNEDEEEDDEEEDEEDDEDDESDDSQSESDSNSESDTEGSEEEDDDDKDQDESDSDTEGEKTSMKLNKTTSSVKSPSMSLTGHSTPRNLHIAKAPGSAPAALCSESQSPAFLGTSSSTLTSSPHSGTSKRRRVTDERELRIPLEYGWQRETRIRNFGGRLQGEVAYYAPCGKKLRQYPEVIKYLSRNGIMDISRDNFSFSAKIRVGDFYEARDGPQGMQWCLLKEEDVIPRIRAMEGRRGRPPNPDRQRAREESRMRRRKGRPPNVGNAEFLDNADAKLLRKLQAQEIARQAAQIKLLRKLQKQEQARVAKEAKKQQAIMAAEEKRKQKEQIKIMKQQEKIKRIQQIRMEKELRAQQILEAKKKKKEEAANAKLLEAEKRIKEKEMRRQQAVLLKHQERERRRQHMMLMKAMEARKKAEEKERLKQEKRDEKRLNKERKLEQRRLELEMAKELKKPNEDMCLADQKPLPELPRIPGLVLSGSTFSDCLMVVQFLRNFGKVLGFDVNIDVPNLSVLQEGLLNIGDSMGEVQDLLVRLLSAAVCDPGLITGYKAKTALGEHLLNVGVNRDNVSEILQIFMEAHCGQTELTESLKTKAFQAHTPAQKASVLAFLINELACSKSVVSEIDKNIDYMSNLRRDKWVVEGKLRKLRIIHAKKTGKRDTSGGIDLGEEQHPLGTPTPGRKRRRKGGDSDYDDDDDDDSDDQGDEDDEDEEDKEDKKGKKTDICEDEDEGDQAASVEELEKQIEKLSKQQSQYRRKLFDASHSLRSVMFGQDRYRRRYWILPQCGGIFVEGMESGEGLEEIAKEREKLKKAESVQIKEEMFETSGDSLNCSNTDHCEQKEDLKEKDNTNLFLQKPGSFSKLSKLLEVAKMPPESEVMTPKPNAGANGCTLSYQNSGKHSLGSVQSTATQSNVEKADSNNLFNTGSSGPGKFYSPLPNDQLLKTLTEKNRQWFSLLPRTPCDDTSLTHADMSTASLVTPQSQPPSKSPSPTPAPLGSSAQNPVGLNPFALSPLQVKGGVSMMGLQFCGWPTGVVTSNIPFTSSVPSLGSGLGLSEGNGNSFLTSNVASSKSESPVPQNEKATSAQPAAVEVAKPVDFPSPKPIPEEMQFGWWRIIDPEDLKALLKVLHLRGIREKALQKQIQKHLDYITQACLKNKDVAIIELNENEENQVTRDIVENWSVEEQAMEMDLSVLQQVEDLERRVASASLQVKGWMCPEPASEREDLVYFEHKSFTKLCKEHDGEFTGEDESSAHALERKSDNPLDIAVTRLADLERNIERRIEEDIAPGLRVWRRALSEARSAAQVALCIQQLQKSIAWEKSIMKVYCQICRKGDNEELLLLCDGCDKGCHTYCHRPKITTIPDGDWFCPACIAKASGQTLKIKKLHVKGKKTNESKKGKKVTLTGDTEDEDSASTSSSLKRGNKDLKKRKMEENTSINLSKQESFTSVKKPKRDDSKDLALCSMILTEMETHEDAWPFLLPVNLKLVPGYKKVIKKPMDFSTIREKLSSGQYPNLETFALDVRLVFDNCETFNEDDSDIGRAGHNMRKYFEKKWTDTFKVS
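BAZ2B (50 nM) with biotin-H3(5-23)K14Ac peptide (50 nM) in PBS pH 7.4, 0.01% Tween-20, preformed 30 min, then compound 30 min at room temperature; top concentration 110uM. AlphaScreen streptavidin donor/nickel chelate acceptor beads (10 ug/mL final), 20 min dark, signal read.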
An asterisk follows results filed as active; ? = inconclusive; . = no result given; [ ] = dose if it differs, or a comment. Most compounds without a hit are left out; they make up all but 12% or so of the library. Calls follow the shape of the dose curve; as a rule, active = well fitted curve in the direction sought with a large enough effect; inconclusive = small, poorly fitted or top-dose-only effect, or another doubt; inactive = no such curve, though single readings can be large; an effect the other way counts as inactive or inconclusive. Potency is read from the fitted curve at half-maximal effect.

SMILES	PLK1 PBD inh	JMJD2A Tudor inh	G9a inh	Sfp inh	HP1b binding inh	BAZ2B block
COc1ccc2ccc(O)c(CN(C)CC(=O)Nc3ccccc3C(F)(F)F)c2c1	10.6µM*	?	7.94µM*	-9.4%	-20.2%	-12.6%
CC(=O)N(c1ccccc1)C1SC(=O)N(c2ccccc2)C1=O (stereo unspecified)	21.2µM*	5.8%	-4.6%[59 µM]	11.9%	25.8%	.
COC(=O)C1=C(C)NC(C)=C([N+](=O)[O-])[C@H]1c1ccccc1C(F)(F)F	.	.	.	14.7%	.	.
O=c1c(=O)n(Cc2ccc(Cl)cc2)ccn1Cc1ccc(F)cc1	.	-21.7%	-3.7%[59 µM]	.	15.1%	-3.5%
O=C(COc1ccc(Cl)c2cccnc12)N1CCOCC1	-11.3%	-11.7%	13.1%[59 µM]	.	42.7%	-0.2%
CC(=O)N1CCC2(CC1)CN(c1ccccn1)C2	.	.	44.0%[12.7 µM]	11.8%	.	.
O=C1CCC2S/C(=C/Nc3ccc(C(F)(F)F)cc3)C(=O)N12 (stereo unspecified)	9.47µM*	-14.3%[11.4 µM]	?	22.4µM*	-15.5%	?
Cc1ccc2nc(NC(=S)NC(=O)c3cccs3)sc2c1	-12.0%	?	19.7%	12.9%	-5.3%	-4.8%
O=C(Nc1ccc(NC(=O)c2cc3ccccc3o2)cc1)c1ccco1	0.9%	7.7%	1.4%	10.7%	15.8%	-1.1%
Cc1ccc(N2C(S)=C(C#N)C(=O)NC23CCCCC3)cc1	-24.5%	-21.6%[57.1 µM]	28.2µM*	20µM*	19.4%	-8.8%
CCOC(=O)c1c(C)oc2c1c(C(c1cccnc1)N1CCCCC1)c(O)c1ccccc12 (stereo unspecified)	11.9µM*	?	?	-19.5%	-6.0%	?
COc1ccc(NC(=S)NCCN2CCOCC2)c(OC)c1	-22.7%	2.8%	.	.	17.8%	.
CC1CCCCC1NC(=O)CCCn1c(=S)[nH]c2ccsc2c1=O (stereo unspecified)	-2.6%	-11.0%	31.6µM*	-0.8%	53.0%	-0.8%
CCn1c(SCC(=O)Nc2ccc3c(c2)OCO3)nc2c(c1=O)SC(C)C2 (stereo unspecified)	-6.8%	-28.3%	-44.0%[59 µM]	17.8%	9.3%	-28.2%
O=C1c2cccc3cccc(c23)C(=O)N1c1nccs1	-0.7%	3.2%	?	-2.5%	36.8%	4.7%
COc1ccc(OCc2cc(C(=O)NCc3cccc(C)n3)no2)c(Cl)c1	-4.6%	-29.0%	?	13.4%	6.6%	-17.4%
CCOC(=O)C1=C(C#N)C(C(=O)OCC)c2ncccc21 (stereo unspecified)	3.36µM*	.	.	.	.	.
Cc1cc(C)c(CN2CCC(N3CCC(C(=O)NCC4CCCO4)CC3)CC2)cc1C (stereo unspecified)	29.9µM*	?	-2.6%	25.8%	14.1%	-11.2%
COc1ccc2c(c1)c(C(C)=O)c(C)n2C	-7.8%	-5.3%	21.7%	8.6%	23.2%	-20.5%
Cn1c(OCc2ccco2)nc2c1c(=O)n(Cc1ccc(Cl)c(Cl)c1)c(=O)n2C	11.9µM*	-12.7%	?	0.1%	20.0%	-33.1%
Cc1ccc(NC(=O)CN2C(=O)N/C(=C/c3cc(C)n(-c4cccc(C(=O)O)c4)c3C)C2=O)cc1	?	?	12.6µM*	?	?	22.4µM*
CCCc1sc(N/N=C/c2ccccn2)nc1-c1ccc(F)cc1	-5.9%	44.7µM*	-45.8%[59 µM]	-10.0%	-19.7%	?
COC(=O)c1ccc2nc(C)cc(Nc3ccc(O)cc3)c2c1	.	-30.8%	?	.	14.9%	-15.5%
CCCCn1c(SCc2nc(N)nc(N3CCCCC3)n2)nc2c1c(=O)n(C)c(=O)n2C	-6.9%	-15.9%	-16.2%	8.3%	21.3%	-8.1%
COc1ccc(/C=N/NC(=S)Nc2cccc(C(=O)O)c2)cc1OC	-1.7%	-16.7%	?	-18.2%	17.0%	7.7%
SMILES	PLK1 PBD inh	JMJD2A Tudor inh	G9a inh	Sfp inh	HP1b binding inh	BAZ2B block
CCCNC(=O)C1=CC(c2ccc3c(c2)OCO3)=NS(=O)(=O)N1C	.	-10.9%	-6.0%[59 µM]	.	23.4%	-2.5%
CCCCOP(=O)(OCCCC)C1(NS(=O)(=O)c2ccccc2)C=CC(=O)c2ccccc21 (stereo unspecified)	-13.7%	?	1.78µM*	1.7%	?	-7.3%
Cn1c(NC(=O)c2ccc(F)cc2)c(-c2ccccn2)c(=O)c2ccccc21	-1.8%	-0.3%	?	3.2%	29.4%	-19.2%
CCc1nc(NCc2ccccn2)c2oc3ccccc3c2n1	-2.8%	-22.9%	25.1µM*	13.2%	34.7%	?
CN(Cc1nccs1)C(=O)CC1C(=O)NCCN1Cc1ccc(-c2ccccc2)cc1 (stereo unspecified)	26.7µM*	?	?	44.7µM*	-1.2%	-35.4%
CS(=O)(=O)c1ncc(Cl)c(C(=O)N(Cc2ccc(Cl)cc2)Cc2ccco2)n1	.	-35.1%	11.2µM*	.	7.4%	-30.7%
O=C(NC(=S)Nc1ccc2c(c1)OCCO2)c1ccccc1F	-1.6%	-26.9%	31.6µM*	-11.2%	28.1%	-34.2%
CCCCNCCOCCOc1ccccc1-c1ccccc1	-8.6%	1.41µM*	?	-6.2%	?	?
COc1cccc(Nc2n[nH]c(=S)s2)c1	23.8µM*	3.16µM*	1.41µM*	50.1µM*	?	?
CCCCc1nn2c(=O)cc(COC(=O)c3ccccc3C)nc2s1	.	-9.7%	11.2%[59 µM]	.	17.8%	-8.0%
CCOc1ccc(/C=C2\SC(=S)NC2=O)cc1OC	-18.8%	-31.0%	12.6µM*	-6.4%	-4.5%	?
Nc1nc(CSc2nc3ccccc3s2)nc(N2CCOCC2)n1	-1.4%	-8.5%	12.3%	26.2%	16.3%	-21.7%
Cc1ccc(C)n1-c1nc(=S)[nH][nH]1	23.8µM*	3.16µM*	1.26µM*	14.1µM*	15.8µM*	?
COc1cc(/C=C2\SC(=S)NC2=O)ccc1OS(=O)(=O)c1ccccc1	.	.	11.2µM*	50.1µM*	.	44.7µM*
COc1ccccc1Nc1n[nH]c(=S)s1	21.2µM*	3.98µM*	1.26µM*	79.4µM*	22.4µM*	20µM*
CSc1ncccc1C(=O)NCc1nnc2ccccn12	-0.1%	-4.8%	.	.	10.3%[57 µM]	.
